The source of these data is PubChem BioAssay.

Several values for one entry are separate records, joined by “and”; a condition that tells them apart may be missing. Identical values can stand only once. Records with an inconclusive call do not appear. Activity calls are given as the source filed them. Cut-off read from the data, not from the text of the source, unless noted: active = response above about 15%; inactive = the rest.

Assay [1] can be described thus: rapamycin-like changes in RPL19A-GFP expression – cell-based, S. cerevisiae, multiplex flow cytometry, primary screen (AID 1862; in the data active = percent of DMSO control GFP below about 86%;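 note: lower values mimic rapamycin by blocking the RPL19A rise seen in DMSO cells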). The following applies: S. cerevisiae RPL19A-GFP strain, flow cytometry fluorescence, 3 h; at 10 µM; stronger effect = lower value. On the technique in general: A flow cytometer gives signals particle by particle.
The nature of assay [2]: TOR pathway GLN3 branch reporter MEP2-GFP changes – S. cerevisiae, multiplex flow cytometry, primary screen (AID 1867;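 active = GFP response, as percent of the DMSO control, above the screen-wide mean plus 3 SD, about 139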;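 note: median GFP channel fluorescence of barcode-gated MEP2-GFP cells measured by flow cytometry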). The following applies: S. cerevisiae MEP2-GFP strain, 3 h, at 10 µM, stronger effect = higher value, 100% means same as DMSO wells.
Assay [3] is described as follows: TOR pathway RTG branch CIT2 reporter changes – S. cerevisiae, GFP fusion, multiplex flow cytometry, primary screen (AID 1870;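 active = percent response above a set limit, the screen-wide mean plus 3 SD, cut at about 130% in these data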;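 note: barcoded CIT2-GFP strain pooled with four other GFP strains with rapamycin as positive control; median GFP fluorescence per well over plate mean of DMSO wells so 100% = DMSO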). The following applies: S. cerevisiae CIT2-GFP expression, 3 h, at 10 µM, stronger effect = higher value.
The nature of assay [4]: TOR pathway LAP4-GFP level changes – S. cerevisiae, multiplex flow cytometry, primary screen (AID 1873;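 active = GFP signal, as percent of the solvent control, above the screen mean plus 3 SD, about 149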). The following applies: S. cerevisiae LAP4-GFP expression, 3 h, at 10 µM, stronger effect = higher value.
Assay [5] can be described thus: yeast AGP1-GFP level changes, GLN3 branch – cell-based, multiplex flow cytometry, S. cerevisiae, primary screen (AID 1887;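 active = GFP signal above the screen-wide mean plus 3 SD, that is over about 124.5% of the solvent control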;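 note: AGP1-GFP fusion strain of S. cerevisiae within a five-strain barcoded multiplex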). The following applies: 3 h, at 10 µM, stronger effect = higher value.
A short description of assay [6]: reduced mouse 2C T cell binding to pMHC/ICAM-1 vesicles – MLPCN validation set, flow cytometry, LFA-1/ICAM-1 modulator project, pilot screen (AID 2523;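 active = response below a set limit, under 55% cells CD8-positive and vesicle-bound, and CD8 cells' 90th-percentile brightness under 279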;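 for vesicle binding response: mean PE anti-B7-1 fluorescence of CD8+ cells relative to row control; 100% = QL9-loaded vesicles with DMSO vehicle in the same plate row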). Particulars: 2C mouse CD8+ T cells, at 7 µM, stronger effect = lower value; double positive events: measured here: CD8+/vesicle+ event percentage.
The target in assay [7] is Integrin beta-1 (Homo sapiens) + Integrin alpha-4 (Homo sapiens) (UniProt P13612+P05556). Description: alpha4beta1 integrin LIBS antibody binding reduction – U937 cells, HUTS-21 mAb, flow cytometry, validation set, VLA-4 allosteric modulator project, pilot screen (AID 2674;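 active = inhibition above 50%, about 3 SD of the validation set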;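 note: antibody binding induced by the VLA-4 ligand LDV present at three times its Kd; 0% = LDV ligand with antibody and no compound and 100% = antibody without LDV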). Particulars: HUTS-21 LIBS mAb binding, at 6.7 µM, stronger effect = higher value, binding induced by LDV ligand.
Chain of Integrin beta-1 (Homo sapiens) + Integrin alpha-4 (Homo sapiens) (P05556 whole entry, looked up): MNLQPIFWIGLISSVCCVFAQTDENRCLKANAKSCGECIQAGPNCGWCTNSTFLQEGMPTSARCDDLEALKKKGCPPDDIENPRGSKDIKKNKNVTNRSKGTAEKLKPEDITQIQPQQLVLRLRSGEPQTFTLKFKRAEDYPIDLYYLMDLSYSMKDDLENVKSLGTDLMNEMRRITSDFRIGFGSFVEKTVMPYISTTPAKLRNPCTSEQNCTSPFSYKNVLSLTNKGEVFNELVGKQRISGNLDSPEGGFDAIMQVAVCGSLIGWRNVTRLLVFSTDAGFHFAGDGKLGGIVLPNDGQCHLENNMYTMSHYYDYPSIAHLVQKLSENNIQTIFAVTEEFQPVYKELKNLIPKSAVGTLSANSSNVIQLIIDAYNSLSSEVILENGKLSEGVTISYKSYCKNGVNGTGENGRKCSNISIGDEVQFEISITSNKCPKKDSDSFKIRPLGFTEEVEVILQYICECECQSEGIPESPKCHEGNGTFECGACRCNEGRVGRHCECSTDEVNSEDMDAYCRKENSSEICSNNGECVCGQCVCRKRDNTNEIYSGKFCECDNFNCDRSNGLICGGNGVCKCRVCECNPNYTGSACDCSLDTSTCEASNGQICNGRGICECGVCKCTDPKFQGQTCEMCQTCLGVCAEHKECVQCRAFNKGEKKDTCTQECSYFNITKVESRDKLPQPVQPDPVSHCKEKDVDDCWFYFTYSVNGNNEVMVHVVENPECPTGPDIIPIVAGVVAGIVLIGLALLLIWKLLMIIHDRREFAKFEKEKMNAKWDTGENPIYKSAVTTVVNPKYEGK
Chain of Integrin beta-1 (Homo sapiens) + Integrin alpha-4 (Homo sapiens) (P13612 whole entry, looked up): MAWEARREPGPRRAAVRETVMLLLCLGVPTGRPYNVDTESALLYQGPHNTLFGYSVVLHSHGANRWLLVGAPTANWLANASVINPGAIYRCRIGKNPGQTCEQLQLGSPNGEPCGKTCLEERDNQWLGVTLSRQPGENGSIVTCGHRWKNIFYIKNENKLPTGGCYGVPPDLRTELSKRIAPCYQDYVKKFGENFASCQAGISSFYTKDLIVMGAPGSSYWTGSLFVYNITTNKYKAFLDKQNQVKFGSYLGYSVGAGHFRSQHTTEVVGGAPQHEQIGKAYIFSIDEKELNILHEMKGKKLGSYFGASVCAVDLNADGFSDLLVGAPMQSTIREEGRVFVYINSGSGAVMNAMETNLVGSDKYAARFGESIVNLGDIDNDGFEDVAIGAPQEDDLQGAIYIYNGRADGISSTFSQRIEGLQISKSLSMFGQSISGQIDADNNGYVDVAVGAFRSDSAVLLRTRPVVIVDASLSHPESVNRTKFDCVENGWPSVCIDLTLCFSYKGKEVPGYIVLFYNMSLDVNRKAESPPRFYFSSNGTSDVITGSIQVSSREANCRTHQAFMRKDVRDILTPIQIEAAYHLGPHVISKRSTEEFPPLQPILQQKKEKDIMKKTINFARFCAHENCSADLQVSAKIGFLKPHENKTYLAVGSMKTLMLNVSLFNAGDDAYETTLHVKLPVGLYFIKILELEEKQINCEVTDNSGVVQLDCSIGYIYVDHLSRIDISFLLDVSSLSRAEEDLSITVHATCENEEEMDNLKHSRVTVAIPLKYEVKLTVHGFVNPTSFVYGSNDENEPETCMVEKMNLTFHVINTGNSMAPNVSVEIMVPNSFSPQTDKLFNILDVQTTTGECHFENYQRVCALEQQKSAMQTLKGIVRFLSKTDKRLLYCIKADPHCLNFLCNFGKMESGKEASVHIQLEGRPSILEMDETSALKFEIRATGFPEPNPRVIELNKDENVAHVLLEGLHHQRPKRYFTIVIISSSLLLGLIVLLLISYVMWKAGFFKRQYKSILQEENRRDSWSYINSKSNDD

Assay [8] in a line: calorie-restriction mimetic ROS inhibitors, yeast – validation compound set, pilot screen (AID 2706;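 active = superoxide response below 65% of plate, a cut near 3 SD across the whole screen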;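 note: yeast exposed to compound for one week at 30 degrees C before staining; 100% = mean of all compound wells on the same plate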). The following applies: S. cerevisiae aging, superoxide DHE fluorescence; at 10 µM; stronger effect = lower value.
The target in assay [9] is Beta-adrenergic receptor kinase 1 (Homo sapiens) (UniProt P25098). Description: GRK2 binders displacing RNA aptamer, biochemical, validation, human GRK2, bead flow cytometry (AID 488806;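 active = aptamer binding inhibition above 30%, about 3 SD of noise from non-fluorescent compounds; inactive = inhibition at or below 30%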). The following applies: bead-bound GRK2, FAM-aptamer displacement, at 10 µM, stronger effect = higher value.
Chain of Beta-adrenergic receptor kinase 1 (Homo sapiens) (P25098 whole entry, looked up): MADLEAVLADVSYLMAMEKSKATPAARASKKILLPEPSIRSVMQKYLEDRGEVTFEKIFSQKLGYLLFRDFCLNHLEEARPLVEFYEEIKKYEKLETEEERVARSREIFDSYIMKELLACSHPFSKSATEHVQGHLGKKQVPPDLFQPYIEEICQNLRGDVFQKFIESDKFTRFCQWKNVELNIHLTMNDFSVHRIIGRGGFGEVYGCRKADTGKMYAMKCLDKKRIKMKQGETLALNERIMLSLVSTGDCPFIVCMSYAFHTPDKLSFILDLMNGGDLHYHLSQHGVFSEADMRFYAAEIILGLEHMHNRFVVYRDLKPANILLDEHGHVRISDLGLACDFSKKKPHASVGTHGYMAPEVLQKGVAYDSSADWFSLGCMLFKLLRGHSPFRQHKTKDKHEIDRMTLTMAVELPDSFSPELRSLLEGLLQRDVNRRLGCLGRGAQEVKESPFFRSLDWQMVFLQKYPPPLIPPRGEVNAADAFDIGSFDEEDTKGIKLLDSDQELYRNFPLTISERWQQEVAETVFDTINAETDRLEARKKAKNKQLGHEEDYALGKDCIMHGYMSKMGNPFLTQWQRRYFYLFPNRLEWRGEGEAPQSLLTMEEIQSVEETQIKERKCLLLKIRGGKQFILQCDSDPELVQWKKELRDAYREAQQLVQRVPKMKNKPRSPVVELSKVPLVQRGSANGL
Assay [10] concerns the target Beta-2 adrenergic receptor (Homo sapiens) (UniProt P07550). Nature of the assay: agonist-induced loss of surface beta2AR – cell-based, FAP fluorogen, flow cytometry, validation set, pilot screen (AID 504459;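 active = percent response above 42, roughly 3 SD of non-fluorescent test compounds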;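 note: agonist-driven loss of surface beta2AR via internalization measured by FAP dye flow cytometry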). The following applies: Am2.2-beta2AR cells, at 10 µM, stronger effect = higher value.
In assay [11] the target is AP-2 complex subunit beta (Homo sapiens) (UniProt P63010). Nature of the assay: beta-arrestin/AP2 interaction blockers – biochemical, validation set, GST-AP2 beads, flow cytometry, pilot screen (AID 504541;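 active = inhibition above 54%, about 3 SD of non-fluorescent compounds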;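 note: AP2 carries R879A mutation and is captured from E. coli lysate; bead-bound FITC arrestin peptide fluorescence measuring arrestin peptide binding to AP2; 0% = DMSO wells and 100% = excess unlabeled arrestin peptide control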). Particulars: FITC arrestin peptide, at 10 µM, stronger effect = higher value, AP2 beta2 appendage fragment, R879A mutant.
Chain of AP-2 complex subunit beta (Homo sapiens) (P63010 whole entry, looked up, the tested form may be a part, one chain of several): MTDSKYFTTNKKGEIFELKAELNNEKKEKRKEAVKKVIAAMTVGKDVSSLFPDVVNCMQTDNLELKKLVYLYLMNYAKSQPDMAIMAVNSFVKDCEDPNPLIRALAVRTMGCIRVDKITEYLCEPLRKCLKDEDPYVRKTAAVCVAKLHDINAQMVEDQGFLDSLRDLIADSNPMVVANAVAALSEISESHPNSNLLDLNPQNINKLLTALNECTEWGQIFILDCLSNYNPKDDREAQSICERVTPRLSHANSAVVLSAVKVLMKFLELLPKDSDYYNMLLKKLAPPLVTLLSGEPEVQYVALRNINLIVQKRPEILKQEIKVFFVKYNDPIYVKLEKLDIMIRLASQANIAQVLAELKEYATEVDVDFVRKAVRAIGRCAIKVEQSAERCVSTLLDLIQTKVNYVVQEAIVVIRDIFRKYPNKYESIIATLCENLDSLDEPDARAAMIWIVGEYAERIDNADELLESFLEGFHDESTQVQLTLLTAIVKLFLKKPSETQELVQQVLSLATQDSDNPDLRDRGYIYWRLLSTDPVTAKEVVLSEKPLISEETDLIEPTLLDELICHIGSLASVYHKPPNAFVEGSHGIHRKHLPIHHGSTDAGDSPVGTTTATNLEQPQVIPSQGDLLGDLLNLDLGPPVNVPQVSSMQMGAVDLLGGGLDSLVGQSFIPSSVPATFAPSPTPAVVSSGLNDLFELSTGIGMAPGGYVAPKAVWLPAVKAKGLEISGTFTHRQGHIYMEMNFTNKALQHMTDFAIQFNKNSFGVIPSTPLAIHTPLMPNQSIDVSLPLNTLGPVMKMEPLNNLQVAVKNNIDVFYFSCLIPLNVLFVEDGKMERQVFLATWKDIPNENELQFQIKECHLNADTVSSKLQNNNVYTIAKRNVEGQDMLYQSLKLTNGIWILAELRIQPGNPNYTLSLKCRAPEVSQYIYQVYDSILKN
Assay [12] is described as follows: cytosolic pH regulators acting via V-ATPase – S. cerevisiae, pHLuorin, HTS validation (AID 504600).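 Note: plate controls were DMSO for no effect and reference compound for full effect.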 The following applies: V-ATPase proton transport, at 10 µM, stronger effect = higher value.
Assay [13] concerns anti-desmoglein-3 scFv antibody binding to human DSG3. Description: blockers of pathogenic pemphigus antibody–desmoglein-3 binding – biochemical, validation compound set, bead-based, flow cytometry, pilot screen (AID 588368;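 active = binding below the plate cutoff, the plate median minus 3 SD, with a reading above zero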;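 note: signal is the median channel fluorescence of bead-bound GFP antibody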). The following applies: Protein G beads, DSG3-Fc, scFv-GFP binding, at 10 µM, stronger effect = lower value.
Assay [14] in a line: Nile Red efflux blockade in pump-expressing yeast – validation compound set, multiplex, phenotypic, pilot screen (AID 588506;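 active = efflux inhibition above 0.42, the validation set average plus 4 SD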;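 note: Nile Red retained in cells so higher fluorescence means more efflux inhibition; 0 = negative control wells and 1 = enniatin B 25 µM full block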). Particulars: S. cerevisiae pump-expressing triplex, Nile Red efflux flow cytometry; at 10 µM; stronger effect = higher value; the pumps come from Candida albicans.
The target of assay [15] is ATP-binding cassette sub-family B member 6 (Homo sapiens) (UniProt Q9NP58). Nature of the assay: blockers of ABCB6-driven porphyrin uptake – K562-ABCB6 cells, flow cytometry, validation set, pilot screen (AID 588550;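 active = inhibition above the screen-wide mean plus 3 SD, about 51%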;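 note: 0% = DMSO wells and 100% = benzethonium chloride 70 µM positive control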). The following applies: K562-ABCB6 porphyrin accumulation, 1 h, at 10 µM, stronger effect = higher value.
Chain of ATP-binding cassette sub-family B member 6 (Homo sapiens) (Q9NP58 whole entry, looked up): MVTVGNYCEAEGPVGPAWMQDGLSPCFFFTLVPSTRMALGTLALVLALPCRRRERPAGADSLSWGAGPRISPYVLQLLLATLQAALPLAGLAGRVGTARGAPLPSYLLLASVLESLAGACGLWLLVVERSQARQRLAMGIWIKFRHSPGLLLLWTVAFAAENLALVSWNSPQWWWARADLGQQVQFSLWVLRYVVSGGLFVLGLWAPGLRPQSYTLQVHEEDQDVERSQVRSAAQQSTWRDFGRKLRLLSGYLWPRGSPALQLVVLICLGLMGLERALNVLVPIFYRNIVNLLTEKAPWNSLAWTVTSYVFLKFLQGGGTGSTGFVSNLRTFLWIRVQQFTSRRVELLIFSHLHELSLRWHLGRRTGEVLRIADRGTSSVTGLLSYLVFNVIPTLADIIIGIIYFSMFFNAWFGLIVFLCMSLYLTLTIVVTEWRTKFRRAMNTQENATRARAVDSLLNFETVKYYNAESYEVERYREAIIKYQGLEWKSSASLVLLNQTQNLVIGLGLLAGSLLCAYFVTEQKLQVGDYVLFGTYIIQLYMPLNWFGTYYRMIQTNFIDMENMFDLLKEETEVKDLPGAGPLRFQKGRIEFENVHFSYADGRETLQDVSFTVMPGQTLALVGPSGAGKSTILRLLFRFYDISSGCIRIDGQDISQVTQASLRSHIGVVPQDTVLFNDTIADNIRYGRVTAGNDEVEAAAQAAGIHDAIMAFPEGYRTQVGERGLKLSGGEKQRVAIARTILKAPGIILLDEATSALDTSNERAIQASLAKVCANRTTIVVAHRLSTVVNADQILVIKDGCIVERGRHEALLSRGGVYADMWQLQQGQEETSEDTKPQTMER
Assay [16] can be described thus: AML differentiation inducers, ER-HoxA9 marrow cells – cell-based, GFP/MAC1 double positive, flow cytometry, validation set, primary screen (AID 588685;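 active = differentiation response of at least 50%, scaled between solvent and reference control, from cells with both markers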;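 note: compound exposure lasts four days before antibody staining and flow analysis; 0% = DMSO wells and 100% = 5 µM fulvestrant positive control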). The following applies: stronger effect = higher value, normalized: vehicle 0, fulvestrant 100.

Chain of Beta-2 adrenergic receptor (Homo sapiens) (P07550 whole entry, looked up): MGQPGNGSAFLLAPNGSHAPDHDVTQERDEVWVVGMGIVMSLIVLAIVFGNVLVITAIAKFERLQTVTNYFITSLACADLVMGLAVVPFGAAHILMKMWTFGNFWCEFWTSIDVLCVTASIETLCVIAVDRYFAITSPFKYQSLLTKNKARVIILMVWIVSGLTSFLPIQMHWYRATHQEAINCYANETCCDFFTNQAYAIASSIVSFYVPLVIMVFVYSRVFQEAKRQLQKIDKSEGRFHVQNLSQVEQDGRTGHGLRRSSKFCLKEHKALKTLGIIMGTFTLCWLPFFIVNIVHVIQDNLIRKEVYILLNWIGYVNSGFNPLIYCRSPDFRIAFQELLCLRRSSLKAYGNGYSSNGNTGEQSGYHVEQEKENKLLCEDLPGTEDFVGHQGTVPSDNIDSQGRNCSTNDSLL

In the case of `Cc1[nH]c2ccccc2c1C(=O)C(=O)NCc1ccco1`, the percent of DMSO control GFP in [1] was 103% (inactive). For the same compound, the GFP response vs DMSO in [2] was 104% (inactive); in [4] it was 112% (inactive). Besides, in [3], the percent response of DMSO control was 101% (inactive). The GFP response, % of DMSO in [5] was 113% (inactive). Further, the double positive events in assay [6] worked out at 62%. For the same compound, the vesicle binding response in [6] is 151% (inactive). For the same compound, the inhibition in assay [7] was -14.7% (inactive); in assay [11], 5.02% (inactive); in [15], 4% (inactive). For the same compound, the superoxide response (% of plate) in [8] was 97.1% (inactive). In addition, the aptamer binding inhibition in [9] is 8% (inactive). In addition, the response is -22.4% (inactive) in assay [10] and -4.14% (inactive) in assay [12]. In addition, the binding (% of control) in [13] is 106% (inactive). In [14], the efflux inhibition (fraction of control) is -0.04 (inactive). Besides, in [16], the differentiation response was -4% (inactive).
In the case of `Cc1cn([C@H]2C[C@H](N=[N+]=[N-])[C@@H](CO)O2)c(=O)[nH]c1=O`, in assay [1], the percent of DMSO control GFP was 94.2% (inactive). In addition, the GFP response vs DMSO is 138% (inactive) in assay [2] and 82.5% (inactive) in assay [4]. Also, the percent response of DMSO control in assay [3] is 110% (inactive). Also, the GFP response, % of DMSO in assay [5] is 95.9% (inactive). Moreover, the double positive events in assay [6] was 61.7%. The vesicle binding response in assay [6] is 179% (inactive). For the same compound, the inhibition in assay [7] is 16.2% (inactive); in assay [11], -5.32% (inactive); in [15], 13% (inactive). In addition, the superoxide response (% of plate) in assay [8] was 88.8% (inactive). Further, the aptamer binding inhibition in assay [9] was 6% (inactive). Besides, the response in assay [10] was 2.53% (inactive); in assay [12], 9.2% (inactive). Further, in assay [13], the binding (% of control) is 103% (inactive). Moreover, the efflux inhibition (fraction of control) in assay [14] was 0.05 (inactive). In assay [16], the differentiation response is 14.7% (inactive).
Turning to `COc1cc2nc(N3CCN(C(=O)C4CCCO4)CC3)nc(N)c2cc1OC` (stereo not given), the percent of DMSO control GFP in [1] was 102% (inactive). Also, the GFP response vs DMSO in assay [2] was 106% (inactive); in [4], 92.6% (inactive). Also, the percent response of DMSO control in assay [3] is 95.5% (inactive). For the same compound, the GFP response, % of DMSO in [5] is 94% (inactive). Moreover, in assay [6], the double positive events was 55.7% and 64.6%. Also, the vesicle binding response in assay [6] was 197% (inactive) and 148% (inactive). Moreover, the inhibition was 1.62% (inactive) and 5.61% (inactive) in [7]; 8.12% (inactive) and -5.62% (inactive) in [11]; 7% (inactive) and -13% (inactive) in [15]. Besides, the superoxide response (% of plate) in assay [8] was 98% (inactive) and 91.7% (inactive). Besides, the aptamer binding inhibition in assay [9] is -3% (inactive) and 5% (inactive). In addition, the response in assay [10] is 20.9% (inactive); in [12], -29.6% (inactive) and 2.76% (inactive). The binding (% of control) in assay [13] is 109% (inactive) and 107% (inactive). In assay [14], the efflux inhibition (fraction of control) is -0.39 (inactive) and -0.33 (inactive). Also, in assay [16], the differentiation response was 22.4% (inactive) and 10.1% (inactive).
Regarding `Cc1ccc2c(c1)C1OCCC1C1N2C(=O)C2C(C(=O)O)C3C=CC21O3` (stereo not given), the percent of DMSO control GFP in [1] is 104% (inactive). Also, the figures for the GFP response vs DMSO in assay [2] and in [4] were 107% (inactive) and 106% (inactive), respectively. Moreover, the percent response of DMSO control in [3] is 110% (inactive). The GFP response, % of DMSO in assay [5] was 107% (inactive). In addition, the double positive events in [6] came to 62.2%. Also, in assay [6], the vesicle binding response was 207% (inactive). Besides, the inhibition in assay [7] was 11% (inactive); in assay [11], 41.7% (inactive); in assay [15] it was 11% (inactive). Besides, the superoxide response (% of plate) in assay [8] was 106% (inactive). The aptamer binding inhibition in assay [9] is 11% (inactive). Moreover, the response was 0.35% (inactive) in [10] and 3.53% (inactive) in assay [12]. In addition, the binding (% of control) in [13] is 101% (inactive). Besides, in [14], the efflux inhibition (fraction of control) was -0.32 (inactive). Also, in [16], the differentiation response is -13.3% (inactive).
As for `CC(=O)c1c(C)c(C)c2n1CCn1c(C)ccc1-2`, the percent of DMSO control GFP in assay [1] is 105% (inactive). Moreover, the GFP response vs DMSO in [2] was 107% (inactive); in assay [4], 121% (inactive). Besides, the percent response of DMSO control in [3] is 93.1% (inactive). Besides, the GFP response, % of DMSO in assay [5] was 107% (inactive). For the same compound, the double positive events in assay [6] came to 60.2%. Further, in assay [6], the vesicle binding response is 141% (inactive). Besides, the inhibition in assay [7] was -36.9% (inactive); in [11], 6.32% (inactive); in [15], -18% (inactive). In addition, the superoxide response (% of plate) in assay [8] was 99.4% (inactive). Besides, the aptamer binding inhibition in assay [9] was 0% (inactive). For the same compound, the response was -22.4% (inactive) in [10] and -6.83% (inactive) in assay [12]. Besides, in assay [13], the binding (% of control) is 116% (inactive). Also, the efflux inhibition (fraction of control) in assay [14] is -0.09 (inactive). In addition, the differentiation response in [16] is -5.97% (inactive).

Broadly, the inhibition is the relative decrease from the control value, in per cent.
